Hits are enriched below; roughly 5.7% of the tested compounds scored in any of these assays.
HepG2 tox: kills HepG2 cells in TGF-b inhibitor counter-screen | Potency, µM (highest dose often 46.1 µM), inactives show at the top dose activity change, negative = cytotoxicity, most hits filed as cytotoxic | 410,000 compounds, 0.76% hits | AID 588856 | HepG2 CAGA-GFP viability, ATP luminescence, 18 h; also: potency is read from the fitted curve at half-maximal effect
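CellTiter-Glo luminescence gave cytotoxicity after 18 hours at 37 degrees C. The cells were HepG2 CAGA-GFP in 1% FBS DMEM, stimulated with 500 pg/mL TGF-beta after compound addition. %Activity was normalised to no-cell wells (complete cell-killing) and DMSO (no toxicity), and curves were fitted and classified.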
ATXN2 expr inh: reduces ATXN2 reporter expression in HEK-293 cells; 360,000 compounds, 0.72% hits; HEK-293 ATXN2-luciferase reporter, luminescence, 24 h; Potency, µM (series often up to 57 µM), for inactives: at the top dose activity change, negative = inhibition, actives largely listed as inhibitors; AID 1745845; also: potency is read from the fitted curve at half-maximal effect; % is scaled to controls: 0 for no effect and ±100 for the full control effect; nearly all actives have a fitted effect of over 55% in size
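qHTS (up to 57 uM final) was run with 24 h compound exposure of reporter cells at 37 °C. Each well was multiplexed: SteadyGlo luminescence measured ATXN2-luciferase expression after a fluorogenic Gly-Phe-AFC viability readout (25 uM final).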
S2 tox: cell viability loss in ATXN counter-screen | S2 cells (HEK-293 line with an ATXN2-luciferase reporter) viability, CellTiter-Fluor protease fluorescence, 24 h | Potency, µM (top dose mostly 56.7 µM), actives largely listed as cytotoxic | 400,000 compounds, 0.49% hits; also: potency is read from the fitted curve at half-maximal effect; nearly all actives have a fitted effect of over 40% in size
TGFb inhibitor: TGF-b pathway inhibition. 410,000 compounds, 1.2% hits. AID 588855. HepG2 CAGA-GFP TGF-b/SMAD3 reporter, GFP fluorescence, 18 h; TGF-beta stimulated, 500 pg/mL final. Potency, µM (doses to about 46.1 µM), for the others: at the top dose activity, negative = inhibition, hits mostly inhibitors; also: potency is read from the fitted curve at half-maximal effect; % is scaled to controls: 0 for no effect and ±100 for the full control effect; nearly all actives have a fitted effect of over 65% in size
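Read-out: total well GFP (ex488/em500-530) summed from mean per-cell fluorescence. Cells: HEPG2 CAGA-GFP, 1% FBS DMEM, 18 h at 37 degrees C with 500 pg/mL final TGF-beta. Unstimulated wells served as the full-inhibition control; stimulated DMSO wells = 0%.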
IL1B secr inh: blocks inflammasome-driven IL-1 beta release | THP-1 LPS/ATP IL-1B secretion, AlphaLISA, 16 h; hits give low values | activity change, % at 57.5 µM | 360,000 compounds, 4.7% hits | AID 743279; in the data active = activity change below about -50%; inconclusive = mostly about -30% to -49%; also: % is scaled to controls: 0 for no effect and ±100 for the full control effect
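THP-1 cells pretreated 1 hr with compounds (up to 57.5 uM final), then stimulated with LPS (250 ng/mL final) plus ATP (1.25 mM final); secreted IL-1B measured by AlphaLISA after 16 hr, decreased signal indicating inhibition.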
Numbers without * were called inactive; i = inactive; ? = inconclusive; / = no result given; [ ] = another dose, or the depositor's remark. Unless noted, calls follow the shape of the dose curve; as a rule, active = well fitted curve in the direction sought with a large enough effect; inconclusive = small, poorly fitted or top-dose-only effect, or another doubt; inactive = no such curve, though single readings can be large; an effect the other way counts as inactive or inconclusive.

SMILES	HepG2 tox	ATXN2 expr inh	S2 tox	TGFb inhibitor	IL1B secr inh
COc1ccc(SN=C2C(C)=CC(=O)C=C2C)cc1	-17%	?	i	-5%	?
Cc1cc2oc(=O)cc(CN(C)Cc3ccccc3)c2cc1C(C)C	6%	-3%	i	-14%	-12
COc1ccc(C(CCNCc2ccccc2)c2ccc(F)cc2)cc1 (stereo not drawn)	-60%	-31%	i	18µM*	-6
Cc1cccc(NC(=S)NNc2ncc(C(F)(F)F)cc2Cl)c1	-37%	?	i	?	-14
Cc1ccc(Cl)cc1NC(=O)c1ccc(NC(=O)N2CCSc3ncccc32)cc1	-7%	/	/	-20%	/
O=C1C=CC(=O)N1c1ccccn1	12%	-13%	i	1%	-2
COc1ccc(OC)c(NC(=O)Cn2cnc3sc(C)c(S(=O)(=O)N4CCN(c5ccccc5OC)CC4)c3c2=O)c1	-17%	3%	i	-4%	/
Cc1cc(C=O)c(C)n1-c1sc2c(c1C(=O)O)CCCC2	-4%	0%	i	?	7
Cc1cccc(CNC(=O)c2c3n(c(C)cc2=O)-c2ccccc2SC(c2ccsc2)C3)n1 (stereo not drawn)	/	/	i	/	/
Cc1ccc2nc(NC(=O)C3CC(=O)N(Cc4ccco4)C3)sc2c1 (stereo not drawn)	1%	-5%	i	-4%	-25
CCN(C(=O)CSc1nc2ccccc2n1Cc1ccc(F)cc1Cl)c1ccccc1	-6%	1%	i	?	/
CC(C)OC(=O)c1cn(-c2ccccc2)nc1-c1ccco1	-35%	-9%	?	-19%	-90*
O=C(CN1CCN(CC(=O)Nc2ccccc2F)CC1)Nc1ccc(Cl)c(C(F)(F)F)c1	-66%	?	?	-10%	/
c1ccc(N2CCN(c3nc(NCc4ccco4)c4ccccc4n3)CC2)cc1	-60%	?	?	?	?
O=C1Nc2ccccc2/C1=C\C(=O)c1ccccc1	-77%	?	?	?	-21
COc1cc(NC(=O)c2cnc(N)o2)cc(C(=O)Nc2cccc(C(F)(F)F)c2)c1	-52%	?	20µM*	?	-21
Cn1c(C(=O)Nc2ccc3c(c2)OCCO3)cc2c(=O)n(C)c3ccccc3c21	-36%	-18%	?	-5%	-69*
O=S(=O)(Nc1cccc(F)c1)c1ccc2[nH]c3c(c2c1)CCCCC3	-101%	0%	28µM*	?	/
Cc1onc(-c2ccccc2)c1C(=O)N[C@@H]1C(=O)N2[C@@H](C(=O)O)C(C)(C)S[C@@H]12	/	5%	i	/	/
Nc1ccc(/C=C/c2ccnc3ccccc23)c(N)c1	-58%	/	/	-27%	/
Cc1ncc(CO)c2c1Oc1nc(-c3ccccc3)nc(SCC(=O)N3CCOCC3)c1C2	-12%	-2%	i	?	-11
CCN(CCCNC(=O)c1ccc(Sc2ccc(Cl)cc2)c(NC(C)=O)c1)c1ccccc1	-1%	/	/	?	/
CCOC(=O)c1c(C(F)(F)F)cc(-c2ccc(F)cc2)nc1C	-36%	4%	i	?	-3
CCN(C(=O)c1cc2c(Cl)nc3ccc(C)cc3c2s1)c1cc(OC)ccc1OC	3%	/	/	-26%	/
COc1ccc(NC(=O)c2ccco2)cc1NC(=O)c1ccc(OC(C)C)cc1	-13%	9%	?	2%	/
SMILES	HepG2 tox	ATXN2 expr inh	S2 tox	TGFb inhibitor	IL1B secr inh
O=C(NCCN1CCCCC1)Nc1ccc(F)c(Cl)c1	-1%	-5%	i	1%	-5
CN1CCN(N)CC1	/	-4%	i	/	/
Nc1cccc(Nc2nc(OC(C(F)(F)F)C(F)(F)F)nc(OC(C(F)(F)F)C(F)(F)F)n2)c1	11µM*	-25%	i	?	-89*
CCCc1cc(NC(=O)COC(=O)c2ccc(O)cc2O)n(-c2ccccc2)n1	-26%	/	?	?	27
O=C(Nc1ccc(N2CCCC2)c(Cl)c1)c1ccc([N+](=O)[O-])cc1	-7%	-26%	i	-16%	-30
CN1C(=O)/C(=C/c2ccc(O)c([N+](=O)[O-])c2)NC1=S	-2%	-11%	25µM*	-1%	44
CCOc1ccc(OCc2cccc(C(=O)O)c2)cc1	-67%	0.28µM*	i	-5%	8
CC(c1ccccc1)N(CC(=O)NC1CCCCC1)S(=O)(=O)c1cccc(C(F)(F)F)c1 (stereo not drawn)	-22%	?	?	?	-62*
COc1cccc(CNC(=O)CCC2CCCN(Cc3cc4ccccc4o3)C2)c1 (stereo not drawn)	-15%	-25%	i	?	-60*
O=C(Nc1ccc(Cl)cc1Cl)c1cnn2c1NC(=C1CC1)C=C2C(F)F	-1%	/	/	1%	/
COc1cc(/C=N/n2c(-c3ccc4c(c3)NC(=O)CO4)csc2=Nc2cccc(C)c2)ccc1O	-9%	?	?	?	?
COc1ccccc1-c1nc2c(c(SCC(=O)Nc3ccc(C)c(C)c3)n1)Cc1c(CO)cnc(C)c1O2	-20%	/	/	-18%	/
O=C1c2cc(F)ccc2OC2(CCNCC2)C12CC(c1ccccc1)=NO2 (stereo not drawn)	-50%	-16%	i	1%	-53*
COc1cc(-c2csc(C)n2)ccc1O	3%	0%	i	11%	7
CCOC(=O)C1=C(COC(=O)c2ccc([N+](=O)[O-])s2)NC(=O)NC1C (stereo not drawn)	-122%	/	?	11µM*	42
CCOc1ccc(CCN2C(=O)C(=O)N([C@@H](CC(C)C)CN3CCC[C@H]3CN3C(=O)C(=O)NC[C@@H]3Cc3ccc(O)cc3)C[C@@H]2CC(C)C)cc1	/	-4%	?	/	-54*
CCCCCCCCCCn1c2c(c(=N)c3c1CCC3)CCC2	-97%	?	?	13µM*	-96*
COC(=O)c1ccc2c(=O)[nH]c(CCl)nc2c1	-8%	35%	i	-25%	-97*
CC(=Nc1ccccc1)C1=C(O)C(Cc2ccc(F)cc2)NC1=O (stereo not drawn)	-29%	/	?	-17%	16
CSc1ccccc1NC(=O)CN(C)C(=O)COc1cccc2cccnc12	11µM*	-17%	i	?	14
COc1ccc(NC(=O)C(=O)NCC2(c3ccccc3)CCCC2)c(OC)c1	-1%	/	/	-10%	/
NC(c1csc(Nc2cc(Oc3ccccc3)ncn2)n1)c1ccccc1Cl (stereo not drawn)	-13%	?	?	?	-89*
CC(=O)c1sc2nsc(SCCN3CCCC3)c2c1N	3%	52%	i	-15%	-93*
COc1ccc(/C=N/Nc2cc(C)nc3ccc(OC)cc23)c(OC)c1	-107%	?	/	10µM*	-104*
CCOc1ccccc1C(=O)N[C@H](C(=O)OCc1cc(=O)oc2cc(C)ccc12)C(C)C	0%	-22%	i	?	-55*

Screens as filed in PubChem.
